Several values for one entry are separate records, joined by “and”; a condition that tells them apart may be missing. Equal entries are not always repeated. The panel holds about 79,000 compounds, 15% with a hit somewhere; the sample as a whole holds those more often. Some compounds were tested as several samples or in several runs, with calls that do not always agree. Activity calls are given as the source filed them. Cut-off read from the data, not from the text of the source: active = growth inhibition above about 70%; inactive = the rest.
What was measured:
[1] = NCI Yeast Anticancer Drug Screen. Data for the rad50 strain (AID 155);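 note: 0% = growth of vehicle-only cultures of the same strain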; settings: S. cerevisiae rad50 strain growth inhibition; at 50.0 µM; stronger effect = higher value
Procedure, shortened: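 Growth of the mutant yeast was measured after compound exposure and referenced to vehicle-treated cultures.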

[2] = NCI Yeast Anticancer Drug Screen. Data for the mec2-1 strain (AID 157); settings: S. cerevisiae mec2-1 strain, at 50.0 µM, stronger effect = higher value
Procedure, shortened: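 mec2-1 yeast strain, carrying an alteration in DNA damage repair or cell cycle control, was exposed to compounds; growth inhibition was measured relative to vehicle-treated controls.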

[3] = NCI Yeast Anticancer Drug Screen. Data for the sgs1 mgt1 strain (AID 161);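 note: 0% = growth of cultures given vehicle only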; settings: S. cerevisiae sgs1 mgt1 strain, at 50.0 µM, stronger effect = higher value
Procedure, shortened: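 Growth of a repair-deficient yeast mutant was monitored after compound treatment and expressed as inhibition relative to vehicle-treated cultures.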

[4] = NCI Yeast Anticancer Drug Screen. Data for the cln2 rad14 strain (AID 165);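 note: 0% = growth equal to vehicle treated cultures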; settings: S. cerevisiae cln2 rad14 strain, at 50.0 µM, stronger effect = higher value
Procedure, shortened: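 Yeast carrying cln2 and rad14 alterations (cell cycle control and DNA damage repair) were exposed to compounds. Growth inhibition was measured against vehicle-treated controls.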

[5] = NCI Yeast Anticancer Drug Screen. Data for the bub3 strain (AID 167); settings: S. cerevisiae bub3 mutant strain, at 50.0 µM, stronger effect = higher value
Procedure, shortened: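 Whole-cell yeast assay. The mutant strain was incubated with compounds, and growth inhibition was determined by comparison with vehicle-treated cells.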

[6] = NCI Yeast Anticancer Drug Screen. Data for the mlh1 rad18 strain (AID 175); settings: S. cerevisiae mlh1 rad18 strain growth inhibition; at 50.0 µM; stronger effect = higher value
Procedure, shortened: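 Growth inhibition of the yeast strain was measured after compound exposure and expressed relative to vehicle-treated controls. The strain carries defined defects in DNA damage repair.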

Measured: growth inhibition

CC12CCC3C(CCC4(O)C=CCCC34C=O)C1(O)CC(O)C2c1ccc(=O)oc1 (stereo not given)
inactive: [1] -28.1% | [2] -46.9% | [3] -12.7% | [4] -15.8% | [5] -53.9% | [6] -16.2%

CCC1=CC2CN3CCc4c([nH]c5ccccc45)C(C(=O)OC)(C2)C13 (stereo not given)
inactive: [1] 30.2% and -9.75% | [2] -26.9% and -17.9% | [3] -12.8% and -33.1% | [4] -19.3% and -6.65% | [5] -2.3% and -38.2% | [6] -17.6% and -19.2%

ClCCCBr
inactive: [1] 29.2% | [2] -7.35% | [3] -10.8% | [4] 13.3% | [5] 24.4% | [6] 21.9%

Cc1cccc(OCC2=NCCN2)c1C
inactive: [1] 2.95% | [2] -4.4% | [3] -8.45% | [4] -57.1% | [5] -4.55% | [6] -25.6%

CC1C2CCC3C(O)C2(CC(O)C2(O)C1CC(O)C2(C)C)CC3(C)O (stereo not given)
inactive: [1] 11.6% | [2] -24.8% | [3] 6.85% | [4] 13.3% | [5] -5.15% | [6] -4.35%

CC(=O)C1(c2ccccc2)CCCN(C)CC1 (stereo not given)
inactive: [1] -7.8% | [2] -8.95% | [3] 8.2% | [4] 1.35% | [5] 3.45% | [6] -3.45%

O=C(Cc1ccccc1)Oc1ccc2c(-c3ccccc3)c(C(=O)Nc3ccc(Cl)cc3)c(=O)oc2c1
inactive: [1] 6.75% | [2] 5.2% | [3] 2.2% | [4] 2.6% | [5] -23.4% | [6] 12.8%

NC(N)=N/N=C/c1c[nH]c2ccccc12
inactive: [1] -5.4% | [2] -14.2% | [3] -18% | [4] 4.8% | [5] -10.1% | [6] -25.1%

CC(C)CCN(CCC(C)C)CC(O)c1ccc(Br)cc1 (stereo not given)
inactive: [1] 5.1% | [2] -13.1% | [3] 6.1% | [4] -47.5% | [5] -15.6% | [6] 0.35%

CC[n+]1cccc2ccccc21
-6.7% (inactive) and 73.5% (active): [3]
inactive: [1] -0.45% and 56.5% | [2] -6.7% and 60.2% | [4] -11.2% and 5.65% | [5] -4.9% and 20.5% | [6] -25.2% and 66.7%

CC1CN1c1nc(N2CC2C)nc(N2CC2C)n1 (stereo not given)
inactive: [1] -6.8% | [2] 13.6% | [3] -2.65% | [4] -1.85% | [5] -19.2% | [6] -11.1%

O=C(O)C(F)(F)F.O=C(O)C(F)(F)F.O=C(O)C(F)(F)F.O=C(O)C(F)(F)F.[Rh].[Rh]
inactive: [1] 26.8% | [2] 17.1% | [3] 22.1% | [4] 21.2% | [5] 21.4% | [6] 28%

NC(=O)OCC(O)c1ccccc1 (stereo not given)
inactive: [1] -11.6% | [2] 10% | [3] -22.6% | [4] -27.8% | [5] -19.9% | [6] 2.2%

NCCN.NCCN.O=C([O-])C(=O)[O-].[Cl-].[Co+3]
inactive: [1] -22.4% | [2] -16.7% | [3] -31.8% | [4] -0.45% | [5] -24.6% | [6] -29.8%

CC1(C)CC(N)C(=O)c2ccccc21 (stereo not given)
inactive: [1] 7.25% | [2] -20.6% | [3] -5.6% | [4] 14.2% | [5] -4.4% | [6] 29%

CCCC1CC=CCC12C(=O)NC(=O)NC2=O (stereo not given)
inactive: [1] -4.7% | [2] 1.45% | [3] 12.7% | [4] -6.5% | [5] 0.5% | [6] 12.9%

NCCCNCCCN
inactive: [1] 5.2% | [2] -3.1% | [3] -3.95% | [4] -4.3% | [5] 7.85% | [6] -11.7%

O=C1NC(=O)C(F)C(O)N1 (stereo not given)
inactive: [1] -22.8% | [2] -17.8% | [3] -6.15% | [4] -14.8% | [5] 16.1% | [6] -8.2%

CCCOC(=O)c1cncn1C(C)c1ccccc1 (stereo not given)
inactive: [1] 4.4% | [2] 18.7% | [3] 37.5% | [4] 10.7% | [5] 35.6% | [6] 31.4%

O=C(c1ccccc1)C1C(C(=O)c2ccccc2)N1C1CCCCC1 (stereo not given)
active: [1] 81.8% | [5] 84.5% | [6] 80.8%
inactive: [2] 32% | [3] 14.8% | [4] 2.3%

CCCCCCCC[As](=O)(O)CCCCCCCC
inactive: [1] -2.95% | [2] -0.3% | [3] 20.9% | [4] -6.85% | [5] -0.7% | [6] -10.2%

CCOC(=O)C(CCc1ccc(N(CCCl)CCCl)cc1)(NC(C)=O)C(=O)OCC
inactive: [1] 1.5% | [2] -32.6% | [3] 8.65% | [4] -4.35% | [5] -16.8% | [6] -39.9%

C[CH2][Sn]([CH2]C)([n]1c(C)nc2ccccc21)[n]1c(C)nc2ccccc21
inactive: [1] -11.8% | [2] 2.95% | [3] -19.3% | [4] 0.3% | [5] 10.3% | [6] -12.8%

CCN(CC)CCN(Cc1ccccc1)C(=O)C(O)(c1ccccc1)c1ccccc1
inactive: [1] -0.4% | [2] -23.6% | [3] -4.05% | [4] -39.4% | [5] -1.5% | [6] -24.6%

COC1OC(CN=[N+]=[N-])C2OC12 (stereo not given)
inactive: [1] 5.4% | [2] -0.3% | [3] -3.2% | [4] 3.9% | [5] 0.6% | [6] 7.95%

CC(=O)OCC12CCC(C)=CC1OC1C(N(C)C)C(O)C2(C)C12CO2 (stereo not given)
inactive: [1] 33.1% | [2] 49.6% | [3] 16.5% | [4] 39.1% | [5] 18.4% | [6] -16.9%

Nc1ccccc1Nc1ccccc1C(=O)[O-].Nc1ccccc1Nc1ccccc1C(=O)[O-].[Zn+2]
inactive: [1] -19.2% | [2] -7% | [3] -15.2% | [4] 10.2% | [5] -29.4% | [6] -7.55%

C/C(=N\N(C)C)C(CN1CCCCC1)C(c1ccccc1)c1c(O)c2ccccc2oc1=O (stereo not given)
inactive: [1] -1.35% | [2] -30.2% | [3] -6.15% | [4] 4.8% | [5] 30.1% | [6] -9%

CC1=CC2C(C=C1)S(=O)(=O)N1CC21c1ccccc1 (stereo not given)
inactive: [1] 20.9% | [2] -31.4% | [3] -11% | [4] -8.3% | [5] -20.6% | [6] -3.9%

CN1CCc2cc3c(cc2C1)OCO3
inactive: [1] -22.9% and -14.8% | [2] 2.5% and -16.9% | [3] -12.9% and 8.55% | [4] -22.6% and 7.65% | [5] -5.85% and 2.45% | [6] -17.9% and 28.6%

BrC(Br)c1cccc(C(Br)Br)c1
inactive: [1] 55.7% | [2] 37.8% | [3] 27.1% | [4] 37.5% | [5] 64% | [6] 56.6%

CCOP(=O)(OCC)C(=C(Cl)Cl)C(Cl)Cl
inactive: [3] 8.75% | [4] 37.6% | [5] -17.1% | [6] 49.8%
active: [1] 82.6% | [2] 85.2%

C[P+](CCl)(CCl)CCl
inactive: [1] 5.45% | [2] -6.45% | [3] -11.7% | [4] -7.3% | [5] -7.6% | [6] -10%

CC1(C)C(=O)C=CC2(C)C3CCC4(C)C(O)CCC4(C)C3CCC12 (stereo not given)
inactive: [1] 9.6% | [2] -10.2% | [3] 7.2% | [4] -30.1% | [5] 13.8% | [6] 20.1%

Cc1cc(N(CCCl)CCCl)ccc1C=Nc1ccccc1C(=O)O
inactive: [1] 27.4% | [2] 3.9% | [3] 28.4% | [4] 16.1% | [5] 2.65% | [6] 29.1%

CC(F)C(N)C(=O)O (stereo not given)
inactive: [1] -7.9% | [2] -3.65% | [3] -7.75% | [4] -1.7% | [5] -0.1% | [6] -11.9%

Cc1c[n+]2ccc3ccccc3c2c2ccccc12
inactive: [1] -3.9% | [2] -10.9% | [3] -8.65% | [4] -78.2% | [5] -3.2% | [6] -11.7%

O=c1c2cc(Br)ccc2[nH]c(=S)n1-c1ccc(Br)cc1
inactive: [1] 9.95% | [2] -7.2% | [3] 15.2% | [4] 18% | [5] 35.5% | [6] 12.2%

COC1OC2COc3ccccc3OC2C(N=C(N)N[N+](=O)[O-])C1OS (stereo not given)
inactive: [1] -0.8% | [2] -7.55% | [3] 2.15% | [4] -24.7% | [5] -3.15% | [6] 11.3%

CC(Cl)CN1COc2ccc3ccc4c(c3c2C1)CN(CC(C)Cl)CO4 (stereo not given)
inactive: [1] 29.1% | [2] 14.4% | [3] 28.4% | [4] -17.9% | [5] 6% | [6] 34.1%

Reference: PubChem BioAssay (NCI)
